Test results reported in PMC4336329 (PLoS ONE, 2015).
Screen size: about 310,000 compounds; about 14,000 (4.5%) showed an effect of 50% or more. The effect is printed as a negative number. What follows is part of a selection rich in strong results, with near analogues and random picks from the rest.

biological target: human ether-à-go-go-related gene (hERG) potassium channel (human, UniProt Q12809); assay: primary screen, population patch clamp on CHO cells stably expressing hERG; higher = less effect of the substance
Sequence (Q12809 whole entry, looked up): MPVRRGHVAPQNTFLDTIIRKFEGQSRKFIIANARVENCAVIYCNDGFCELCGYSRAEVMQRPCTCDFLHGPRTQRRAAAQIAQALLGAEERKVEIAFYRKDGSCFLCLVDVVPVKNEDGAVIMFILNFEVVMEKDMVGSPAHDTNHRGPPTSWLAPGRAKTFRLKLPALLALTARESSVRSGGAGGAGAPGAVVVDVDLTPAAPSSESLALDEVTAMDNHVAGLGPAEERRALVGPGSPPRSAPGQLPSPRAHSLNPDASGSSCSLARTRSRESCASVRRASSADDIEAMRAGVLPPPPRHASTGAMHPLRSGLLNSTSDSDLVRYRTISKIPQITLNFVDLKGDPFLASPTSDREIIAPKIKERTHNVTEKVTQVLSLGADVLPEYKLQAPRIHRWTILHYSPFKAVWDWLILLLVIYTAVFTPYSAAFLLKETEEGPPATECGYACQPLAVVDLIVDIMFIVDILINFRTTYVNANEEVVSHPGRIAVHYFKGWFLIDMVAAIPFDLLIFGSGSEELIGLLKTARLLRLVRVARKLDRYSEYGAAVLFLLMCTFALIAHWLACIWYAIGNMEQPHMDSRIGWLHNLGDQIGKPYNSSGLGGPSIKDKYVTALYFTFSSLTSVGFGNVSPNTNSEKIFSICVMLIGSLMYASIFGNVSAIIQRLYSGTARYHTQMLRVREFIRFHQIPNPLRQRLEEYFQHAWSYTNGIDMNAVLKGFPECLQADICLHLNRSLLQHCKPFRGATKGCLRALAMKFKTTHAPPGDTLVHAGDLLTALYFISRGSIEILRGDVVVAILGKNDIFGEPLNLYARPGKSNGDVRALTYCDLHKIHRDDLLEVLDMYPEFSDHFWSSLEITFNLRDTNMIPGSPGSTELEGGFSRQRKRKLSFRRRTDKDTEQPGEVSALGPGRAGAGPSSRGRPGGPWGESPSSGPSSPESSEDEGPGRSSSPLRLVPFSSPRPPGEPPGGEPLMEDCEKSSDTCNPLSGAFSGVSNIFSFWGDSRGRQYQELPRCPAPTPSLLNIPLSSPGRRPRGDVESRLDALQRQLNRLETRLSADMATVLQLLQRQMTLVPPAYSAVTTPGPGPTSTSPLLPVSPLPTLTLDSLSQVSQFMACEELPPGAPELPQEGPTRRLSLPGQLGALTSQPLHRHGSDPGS
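Further: peak tail current of the secondary pulse compared with the same well before compound.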

SMILES | hERG current change (%, negative = inhibition) at 10uM [%]
CCc1nc2ccccc2n1CCc1ccccc1.Cl | -16.6
CSc1ncccc1C(=O)OCC(=O)c1cccs1 | 19.4
CC(NCC1(N2CCOCC2)CCCCC1)C(=O)Nc1ccc(Cl)cc1Cl.O=C(O)C(=O)O (centres unmarked) | -74.6
COc1cc(Br)c(CNCCc2ccc3c(c2)OCO3)cc1OC | -32
CC(=O)Nc1ccc(S(=O)(=O)NCCc2ccc(F)cc2)cc1 | -10.7
O=C(NNC(=O)c1ccc(-n2cncn2)c([N+](=O)[O-])c1)c1ccccc1 | 9.34
C/C(CC(=O)Nc1ccc2ccccc2c1)=N\NC(=O)c1ccc(O)c(O)c1 | -6.73
Cc1ccc2nc3c(cc(C(=O)NCCc4ccccc4)c(=N)n3CCCN3CCOCC3)c(=O)n2c1 | -80.6
OCCC1CN(Cc2cnc(-c3ccc(Cl)cc3)nc2)CCN1C1CCCC1 (centres unmarked) | -73.5
O=C(c1cc(-c2ccc(Cl)cc2)nc2ccccc12)N1CCC1 | -59.7
CNC(=S)N/N=C/c1ccc(N2CCOCC2)s1 | 51.6
Cc1ccc(S(=O)(=O)c2nc(-c3cccs3)oc2NCc2cccnc2)cc1 | -18.3
CSc1nc2n(n1)C(c1cccc(F)c1)C(C(=O)Nc1ccc(C)cc1C)=C(C)N2 (centres unmarked) | -0.769
Cc1ccc(S(=O)(=O)NNC(=O)C(O)(c2ccccc2)c2ccccc2)cc1 | 1.02
Cn1c(=O)c2c(nc(CN3CCOCC3)n2CCc2ccccc2)n(C)c1=O | 7.53
Cn1c(SCCC(=O)O)nnc1-c1ccncc1 | 1.73
Cc1cc2cc3c(cc2nc1SCc1ccccn1)OCCO3 | 5.43
COc1cccc(CN(C)C(=O)CCN(c2ccccc2)S(=O)(=O)c2ccc(C)cc2)c1OC | -30.4
Cc1cccc(N2CCN(S(=O)(=O)c3cc(-c4cc(C)no4)ccc3C)CC2C)c1 (centres unmarked) | 18.9

SMILES | hERG current change (%, negative = inhibition) at 10uM [%]
CCCCc1ccc(NC(=O)OC)cc1 | -9.08
CC1C(=O)N2CCCc3cc(S(=O)(=O)N4CCC(C(N)=O)CC4)cc1c32 (centres unmarked) | 7.24
Cc1cc(C)c2cc(CN(CCO)C(=O)Nc3ccc(Cl)cc3)c(=O)[nH]c2c1 | -1.76
Nc1nonc1-n1nnc(C(=O)N/N=C/c2cccc(Cl)c2)c1CSc1ccc(Cl)cc1 | 23.9
CN1CCC(=C(c2ccc(Cl)cc2)c2ccccn2)CC1.O=C([O-])/C=C\C(=O)[O-] | -40.5
Cc1ccc2nc(-c3ccc(NC(=O)CCS(=O)(=O)c4ccccc4)cc3)sc2c1 | 2.03
Cc1ccc(S(C)(=O)=O)cc1C(=O)Nc1cccc(S(=O)(=O)N2CCCCCC2)c1 | -65.2
C/C(=N\Nc1nc(-c2ccccn2)nc2ccccc12)c1ccc(F)cc1 | 11
Cl.OCCNCc1cc(Br)ccc1OCc1ccccc1Cl | -74.9
CC1CCCN(CCC(=O)c2ccc(Br)cc2)C1.Cl (centres unmarked) | -64.4
O=[N+]([O-])c1ccc(N2CCN(c3ccccc3F)CC2)c(S(=O)(=O)N2CCOCC2)c1 | -5.12
CCS(=O)(=O)NCC(c1cccnc1)N1CCN(c2ccc(OC)cc2)CC1 (centres unmarked) | -11.3
COc1ccccc1C(=O)NC(=S)Nc1ccc(N2CCOCC2)c(Cl)c1 | 13.1
CSc1ncc(C(=O)Nc2ccccc2C)c(C)n1 | 12.5
Cc1ccc(NC(=O)C(=O)NCCN2CCN(S(C)(=O)=O)CC2)cc1 | 19.6
Cc1cc(S(=O)(=O)N2CCCC(C(=O)Nc3ccc(C(=O)O)cc3)C2)ccc1Cl (centres unmarked) | 10.2
O=C(CSc1nnc(-c2ccc(Br)cc2)o1)N1CCN(C(=O)c2ccco2)CC1 | -54.6
CCCN1CCC(=NNC(=O)c2ccc(Br)o2)CC1 | -7.22
Cc1ccc2[nH]c(=O)c(CN(CCCN3CCOCC3)C(=O)NC3CCCCC3)cc2c1 | -25.7

SMILES | hERG current change (%, negative = inhibition) at 10uM [%]
CCc1c(C)nc2ncnn2c1Nc1ccc(C)c(C)c1 | -17.6
O=C1NC(=O)C(=Cc2csc3ccccc23)C(=O)N1 | 7.68
Cc1oc(-c2ccccc2F)nc1CS(=O)(=O)CC(=O)N1CCc2ccccc21 | 12.4
O=C(COC(=O)c1cccnc1Nc1ccccc1F)NCCN1C(=O)CSC1=O | -27.7
Cc1cc(C)cc(NC(=O)CSc2nnc(-c3cc(C)[nH]n3)n2N)c1 | 12.5
O=C(NCC1CCCO1)C1CCN(C2CCN(C3CCCCCC3)CC2)CC1 (centres unmarked) | 28.4
CC(C)(C)NC(=O)C(c1ccc(O)cc1)N(C(=O)Cn1nnc(-c2ccc(F)cc2)n1)c1ccccc1F (centres unmarked) | -1.66
Cc1noc(C)c1CSCC(=O)N1CCN(c2ccc(F)cc2)CC1 | -38.1
CC(C)(C)C(=O)C1=C(O)C(=O)N(Cc2ccccc2)C1c1ccccc1Cl (centres unmarked) | 14.1
CCCCOc1cc(C)nc(NCc2ccccc2)n1 | 5.5
CCCc1cc(Nc2cccc(OCC)c2)n2ncnc2n1 | -68
C=CCn1c(SCC(=O)O)nc2sc(CC)cc2c1=O | 13.8
Cc1ccc(S(=O)(=O)c2c(C)nn(C(C)(C)C)c2OC(=O)c2ccc(Br)o2)cc1 | 7.32
Cc1ccc[n+](CC(=O)Nc2ccc([N+](=O)[O-])cc2)c1.[Cl-] | 10.9
CN(C(=O)Cn1c(=O)oc2ccccc21)C1CCCCC1 | -1.73
CN1CCCN(C(=O)c2ccc(Cl)s2)CC1 | -93.3
CC#CC(=O)N1CCC(CCC(=O)N(C)Cc2ccccc2)CC1 | -7.72
CC1CN(S(=O)(=O)c2ccc(C(=O)Nc3sccc3C(N)=O)cc2)CC(C)O1 (centres unmarked) | -10.8
